Values quoted from earlier work as cited in PubChem BioAssay AID977608.
Hit rate of the full screen: of about 4,300 compounds, about 4,300 (100%) were called active. The limit is not given here; nearly all actives have IC50 up to about 1400 µM. The set was probably picked from earlier hits. The list shows a part of the results. Where a SMILES comes first, the peptide text is derived from it. [ ]: non-standard residue; d: D form. The star is where a group is joined. Thr(P(OH)3+) = C[C@@H](O[P+](O)(O)O)[C@H](N)C(=O)O; Pentanoyl(5-cHex) = O=C(CCCCC1CCCCC1)*; Ahx = NCCCCCC(=O)O

Test: protein-ligand inhibition affinities from structures – PDB-derived complexes (AID 977608)

O=C(C[P+](O)(O)O)OC1[C@@H](O[P+](O)(O)O)[C@H](O[P+](O)(O)O)C(OCc2ccccc2)[C@H](O[P+](O)(O)O)[C@H]1O[P+](O)(O)O (stereo not given in full)
IC50 (literature IC50, protein: Inositol hexakisphosphate and diphosphoinositol-pentakisphosphate kinase 2 PPIP5K2, PDB entry 4nzn): 420 nM (active)

O=C(C[P+](O)(O)O)OC1[C@@H](O[P+](O)(O)O)[C@H](O[P+](O)(O)O)C(O[P+](O)(O)O)[C@H](O[P+](O)(O)O)[C@H]1O[P+](O)(O)O (stereo not given in full)
IC50 (literature IC50, protein: Inositol hexakisphosphate and diphosphoinositol-pentakisphosphate kinase 2 PPIP5K2, PDB entry 4nzm): 140 nM (active)

CCCCCNCC([P+](O)(O)O)[P+](O)(O)O
IC50 (literature IC50, protein: Farnesyl pyrophosphate synthase, PDB entry 4dwb): 1840 nM (active)

CCCCCCCNCC([P+](O)(O)O)[P+](O)(O)O
IC50 (literature IC50, protein: Farnesyl pyrophosphate synthase, PDB entry 4dwg): 58 nM (active)

CCCNCC([P+](O)(O)O)[P+](O)(O)O
IC50 (literature IC50, protein: Farnesyl pyrophosphate synthase, PDB entry 4dxj): 38 nM (active)

CCCCCCNCC([P+](O)(O)O)[P+](O)(O)O
IC50 (literature IC50, protein: Farnesyl pyrophosphate synthase, PDB entry 4e1e): 490 nM (active)

CC(=O)N[C@H]1[C@@H](O[P+](O)(O)O[P+](O)(O)OC[C@H]2O[C@@H](n3ccc(=O)[nH]c3=O)[C@H](O)[C@@H]2O)O[C@H](CO)[C@@H](O)[C@@H]1O[C@H](C)C(=O)N[C@@H](C)C(=O)N[C@H](CCC(=O)N[C@@H](CSCCc1cn([C@@H]2[C@H](O)[C@@H](CO[P+](O)(O)O[C@H]3[C@@H](O)[C@H](n4ccc(N)nc4=O)O[C@@H]3CO[P+](O)(O)O[C@H]3[C@@H](O)[C@H](n4ccc(N)nc4=O)O[C@@H]3COP(O)O)O[C@H]2n2cnc3c(N)ncnc32)nn1)C(=O)N[C@H](C)C(=O)N[C@H](C)C(=O)O)C(=O)O
IC50 (literature IC50, protein: FemX, PDB entry 4ii9): 930 nM (active)

CN(Cc1cnc2c(n1)C(N)NC(N)N2)c1ccc(C(=O)N[C@@H](CCC(=O)O)C(=O)O)cc1 (stereo not given in full)
IC50 (literature IC50, protein: Lactobacillus casei dihydrofolate reductase, PDB entry 1ao8): 6 nM (active)

NCC[C@H](C1CC=CC1)n1cc(-c2ncnc3[nH]ccc23)cn1
IC50 (literature IC50, protein: Proto-oncogene tyrosine-protein kinase Src, PDB entry 4u5j): 2930 nM (active)

CC(C)COC(=O)N[C@H](CC=O)c1ccccc1
IC50 (literature IC50, protein: RHOMBOID PROTEASE GLPG, PDB entry 3zmj): 11700 nM (active)

O=CC[C@@H](NC(=O)Oc1ccccc1)c1ccccc1
IC50 (literature IC50, protein: RHOMBOID PROTEASE GLPG, PDB entry 3zmi): 1120 nM (active) | IC50 (literature IC50, protein: RHOMBOID PROTEASE GLPG, PDB entry 3zot): 1120 nM (active)

O=CC[C@@H](NC(=O)OC1CCCC1)c1ccccc1
IC50 (literature IC50, protein: RHOMBOID PROTEASE GLPG, PDB entry 3zmh): 5270 nM (active)

CSCC[C@H](NC(=O)[C@@H](NC(=O)[C@H](CO)NC(=O)[C@H](Cc1cnc[nH]1)NC(=O)[C@H](CC(C)C)NC(=O)[C@@H]1CCCN1C(=O)CC12CC3CC(CC(C3)C1)C2)[C@@H](C)O[P+](O)(O)O)C(N)=O (HELM PEPTIDE1{[O=C(CC12CC3CC(CC(C3)C1)C2)[*:2]].P.L.H.S.[C[C@@H](O[P+](O)(O)O)[C@H](N[*:1])C(=O)[*:2]].M.[am]}$$$$V2.0)
IC50 (literature IC50, protein: Serine/threonine-protein kinase PLK1, PDB entry 4lkl): 820 nM (active)

CSCC[C@H](NC(=O)[C@@H](NC(=O)[C@H](CO)NC(=O)[C@H](Cc1cnc[nH]1)NC(=O)[C@H](CC(C)C)NC(=O)[C@@H]1CCCN1C(=O)CCCCCNC(=O)CCCCC1CCCCC1)[C@@H](C)O[P+](O)(O)O)C(N)=O ({Pentanoyl(5-cHex)-Ahx}-PLHS[Thr(P(OH)3+)]M-NH2)
IC50 (literature IC50, protein: Serine/threonine-protein kinase PLK1, PDB entry 4lkm): 460 nM (active)

Cc1[nH]c2ccccc2c1CCNC(=O)c1ccccc1F
IC50 (literature IC50, protein: Arp2/3 complex, PDB entry 3ukr): 12000 nM (active)

NC1CCC(Nc2nccc(-c3cccnc3Oc3ccc(NS(=O)(=O)c4ccccc4)c4ccccc34)n2)CC1 (stereo not given)
IC50 (literature IC50, protein: Mitogen-activated protein kinase 10 JNK3, PDB entry 4u79): 400 nM (active)

COc1ccc(OC)c(NC(=O)COc2ccccc2[P+](O)(O)O)c1
IC50 (literature IC50, protein: 14-3-3 protein sigma, PDB entry 3t0m): 116000 nM (active)

COc1cccc(NC(=O)COc2ccccc2[P+](O)(O)O)c1
IC50 (literature IC50, protein: 14-3-3 protein sigma, PDB entry 4dho): 118000 nM (active)

O=C(COc1ccccc1[P+](O)(O)O)Nc1cc(Cl)cc(Cl)c1
IC50 (literature IC50, protein: 14-3-3 protein sigma, PDB entry 4dhs): 16000 nM (active)

O=C(COc1ccccc1[P+](O)(O)O)Nc1cccc(Cl)c1
IC50 (literature IC50, protein: 14-3-3 protein sigma, PDB entry 4dhq): 32000 nM (active)

O=C(COc1ccccc1[P+](O)(O)O)Nc1cccc(C(F)(F)F)c1
IC50 (literature IC50, protein: 14-3-3 protein sigma, PDB entry 4dhm): 165000 nM (active)

NC1=N[C@@]2(c3cc(NC(=O)c4ccc(F)cn4)ccc3F)COC[C@H]2CS1
IC50 (literature IC50, protein: Beta-secretase 1 BACE1, PDB entry 4x7i): 20.3 nM (active)

Cc1nc(-c2ccccn2)nc(N[C@H](Cc2ccccc2)C(N)=O)c1Cl
IC50 (literature IC50, protein: Methionine aminopeptidase 1, PDB entry 4iku): 1790 nM (active)

CCC(C)(C)c1nn(CCO)c2c1NC(c1ccc(-n3ccnc3C)cc1)CNC2=O (stereo not given)
IC50 (literature IC50, protein: cGMP-dependent 3',5'-cyclic phosphodiesterase, PDB entry 4jib): 45 nM (active)

CC[C@H](C)[C@H](CO)[C@@H](O)C(=O)N[C@H]1C[C@H]1C[C@@H](CCc1ccccc1)NC(=O)[C@H](C)NC(=O)OCc1ccccc1
IC50 (literature IC50, protein: Proteasome, PDB entry 4j70): 5700 nM (active)

COC(=O)N[C@@H](CC(C)C)C(=O)N[C@H](CO)C[C@@H]1CCNC1=O
IC50 (literature IC50, protein: 3C-like protease, PDB entry 3ur9): 490 nM (active)

CC(C)C[C@H](NC(=O)OCc1ccccc1)C(=O)N[C@@H](CC(C)C)C(=O)N[C@@H](CC(C)C)[C@@H](O)[C@H](C)CO
IC50 (literature IC50, protein: Proteasome subunit alpha CP, PDB entry 4no9): 15 nM (active)

CC(C)C[C@H](NC(=O)OCc1ccccc1)C(=O)N[C@H](CO)C[C@@H]1CCNC1=O
IC50 (literature IC50, protein: 3C-like proteinase, PDB entry 4f49): 820 nM (active) | IC50 (literature IC50, protein: Genome polyprotein, PDB entry 4dcd): 1770 nM (active)

c1cc2cnc3sccc3c2cn1
IC50 (literature IC50, protein: DUAL SPECIFICITY PROTEIN KINASE TTK, PDB entry 4bhz): 53500 nM (active)

c1cc2cnc3ccsc3c2cn1
IC50 (literature IC50, protein: DUAL SPECIFICITY PROTEIN KINASE TTK, PDB entry 4bi1): 69100 nM (active)

c1cc2c(cn1)cnc1sccc12
IC50 (literature IC50, protein: DUAL SPECIFICITY PROTEIN KINASE TTK, PDB entry 4bi2): 94100 nM (active)

O=C(O)[C@H]1CCCC[C@H]1C(=O)N1CCc2ccccc2[C@H]1CN1Cc2ccccc2C1=O
IC50 (literature IC50, protein: Kelch-like ECH-associated protein 1, keap1 kelch domain, PDB entry 4n1b): 1100 nM (active)

Cc1cccc2c1CCN(C(=O)[C@@H]1CCCC[C@@H]1C(=O)O)[C@@H]2CN1Cc2ccccc2C1=O
IC50 (literature IC50, protein: Kelch-like ECH-associated protein 1, keap1 kelch domain, PDB entry 4l7d): 750 nM (active)
